The panel holds about 79,000 compounds, 15% with a hit somewhere; the sample as a whole holds those more often. Calls of active or inactive are those of the source. No stated cut-off is given here; in the data, active means growth inhibition above about 70%; inactive means the rest.
Key:
[1] = NCI Yeast Anticancer Drug Screen. Data for the rad50 strain (AID 155);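 further: 0% = growth of vehicle-only cultures of the same strain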; settings: S. cerevisiae rad50 strain growth inhibition; at 50.0 µM; hits give high values
Procedure, shortened: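 Cells are treated with compound, grown, and their growth is then scored against vehicle-only cultures of the same repair-deficient yeast strain.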

[2] = NCI Yeast Anticancer Drug Screen. Data for the mec2-1 strain (AID 157); settings: S. cerevisiae mec2-1 strain, at 50.0 µM, hits give high values
Procedure, shortened: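 Each compound was tested on mec2-1 yeast, a strain altered in DNA damage repair or cell cycle control. Growth inhibition is reported relative to vehicle.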

[3] = NCI Yeast Anticancer Drug Screen. Data for the sgs1 mgt1 strain (AID 161);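 further: 0% = growth of cultures given vehicle only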; settings: S. cerevisiae sgs1 mgt1 strain, at 50.0 µM, hits give high values
Procedure, shortened: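 Inhibition of yeast growth, normalised to vehicle-treated controls, is reported for a strain bearing genetic alterations in DNA damage repair.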

[4] = NCI Yeast Anticancer Drug Screen. Data for the cln2 rad14 strain (AID 165);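 further: 0% = growth equal to vehicle treated cultures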; settings: S. cerevisiae cln2 rad14 strain, at 50.0 µM, hits give high values
Procedure, shortened: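 Test compounds were added to cln2 rad14 yeast cultures; inhibition of growth was then determined by comparison with vehicle treatment.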

[5] = NCI Yeast Anticancer Drug Screen. Data for the bub3 strain (AID 167); settings: S. cerevisiae bub3 mutant strain, at 50.0 µM, hits give high values
Procedure, shortened: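 Part of a panel of yeast mutants defective in DNA damage repair or cell cycle regulation. Each strain is grown with compound, and inhibition is calculated relative to solvent-treated cultures.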

[6] = NCI Yeast Anticancer Drug Screen. Data for the mlh1 rad18 strain (AID 175); settings: S. cerevisiae mlh1 rad18 strain growth inhibition; at 50.0 µM; hits give high values
Procedure, shortened: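 Inhibition values reflect reduced growth of mutant yeast versus vehicle-treated controls following compound exposure; the mutations affect DNA damage repair.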

Measured: growth inhibition

CC(C)OC(=O)N[C@@H]1c2ccccc2CC[C@H]1I
inactive: [1] 24.5% | [2] 5.8% | [3] 19.3% | [4] -36.5% | [5] 24.7% | [6] 3.55%

CN(C)c1ccc(/C=C/c2ccccc2)cc1
inactive: [1] -3.6% | [2] -6.15% | [3] -8.95% | [4] -15.1% | [5] -16.2% | [6] 1.55%

O=C1CN(c2ccccc2)C(=O)CN1CCN1CC(=O)N(c2ccccc2)CC1=O
inactive: [1] -34% | [2] 14.8% | [3] -4.5% | [4] -2.3% | [5] -31.5% | [6] -8.6%

CCN(CC)CCOc1cc(C(C)C)ccc1C
inactive: [2] 63.5% | [3] 63.5% | [5] 40.5%
active: [1] 76% | [4] 76.2% | [6] 78.2%

CCc1cc(O)c([N+](=O)[O-])cc1[N+](=O)[O-]
inactive: [1] -15.7% | [2] -3.95% | [3] 21.1% | [4] -34.8% | [5] -17.2% | [6] -7.95%

Cn1cnc([N+](=O)[O-])c1Sc1ccncc1S(N)(=O)=O
inactive: [1] -5.65% | [2] -14.4% | [3] 0.2% | [4] 2.1% | [5] 6.5% | [6] -9.15%

COC(=O)C1=NC(=S)N=C(C(=O)OC)C1(C)C(=O)c1ccc(Cl)cc1
inactive: [1] -2.55% | [2] 2.65% | [3] -14.9% | [4] 17.2% | [5] 2.75% | [6] 4.35%

Cc1nc(C(Cl)(Cl)Cl)nc(C(Cl)(Cl)Cl)n1
inactive: [1] 19.9% | [2] 47% | [3] 27.2% | [4] 9% | [5] 18.4% | [6] 20.4%

COc1cccc2c1CC/C(=C\c1ccccn1)C2=O
active: [1] 98.5% | [2] 99.1% | [3] 98.9% | [4] 97.8% | [5] 98.8% | [6] 99.2%

Cc1oc2nc(N(C)C)n3nnnc3c2c1C
inactive: [1] -0.35% | [2] -8.5% | [3] -6.15% | [4] -4.1% | [5] 25.3% | [6] -14.4%

O=S(O)CCCCCSSSCCCCCS(=O)O
inactive: [1] 8.2% | [2] 8.8% | [3] -2.8% | [4] -10.4% | [5] 9.05% | [6] 44.7%

Oc1cc2c(cc1C(c1ccc3c(c1)OCO3)N1CCCC1)OCO2 (stereo not drawn)
inactive: [1] -4.9% | [2] -9.35% | [3] 8.25% | [4] -27.6% | [5] 19.8% | [6] 28.4%

CCOC(=O)c1c(O)csc1N
inactive: [1] 7.85% | [2] 5.45% | [3] 3.8% | [4] -16.9% | [5] -20.6% | [6] 10.7%

CC1CC[P+](C)(c2ccccc2)c2ccccc21 (stereo not drawn)
inactive: [1] 26% | [2] 15.7% | [3] 1.6% | [4] -4.6% | [5] 2.75% | [6] 20.6%

O=C(C[n+]1cccc(Cl)c1)c1ccccc1
inactive: [1] -3.55% | [2] 7.9% | [3] 7.9% | [4] -9.7% | [5] -4.85% | [6] -0.5%

CN(C)Cc1ccc(-c2cc3onc(-c4ccccc4)c3c(=O)n2C)cc1
inactive: [1] -22.9% | [2] -13.1% | [3] -29.5% | [4] -8.4% | [5] -28% | [6] 2.5%

Oc1ccc2ccccc2c1/C=N\Sc1ccc(Cl)cc1
inactive: [1] 49% | [2] 34.7% | [3] 64.1% | [4] 28.8% | [5] 32.2% | [6] 49%

O=C(O)CCc1ccc(-c2ccccc2)[nH]1
inactive: [1] -14.3% | [2] -6.95% | [3] -11.7% | [4] 1.35% | [5] -29.1% | [6] -16.6%

O=C(COc1ccc(Cl)cc1)Nc1ccc(I)cc1
inactive: [1] 0.05% | [2] -4.85% | [3] 0.6% | [4] -5.15% | [5] -1.45% | [6] 6.45%

CSc1c(C#N)c(N)n2c1C(=O)N(c1ccccc1)C2=S
inactive: [1] -52.7% | [2] 25.6% | [3] -26.9% | [4] 20.1% | [5] 26.1% | [6] -4.8%

Nc1nc2c(c(-c3ccc(Cl)cc3)n1)CN(CCCC(=O)O)C2=O
inactive: [1] -1.8% | [2] 13.9% | [3] 7.4% | [4] -0.15% | [5] 2.35% | [6] 10.7%

N#Cc1cc([N+](=O)[O-])ccc1NC(=O)C(=O)C(C(=O)c1ccc2ccccc2c1)C1OCc2ccccc21 (stereo not drawn)
inactive: [1] 11.1% | [2] -6.4% | [3] -2.85% | [4] 36.1% | [5] -8.5% | [6] -9.95%

CCCC(C(=O)O)C(O)(CC(=O)O)C(=O)O (stereo not drawn)
inactive: [1] 18.6% | [2] -14.6% | [3] 11.4% | [4] -32.1% | [5] 7.85% | [6] -20.6%

O=S(=O)(N/N=C/c1ccncc1)c1ccccc1
inactive: [1] 39.4% | [2] 16.9% | [3] 60.5% | [4] 41.1% | [5] 34.5% | [6] 50.5%

COC(=O)c1sc2c(=O)c(C(=O)OC)c(C(=O)OC)sc2c(=O)c1C(=O)OC
inactive: [1] 23.1% | [2] 27.4% | [3] 54.3% | [4] -1.1% | [5] 50.9% | [6] 38.6%

Cc1cc(C)c(CCl)c(C)c1CCl
inactive: [1] 0.9% | [2] 2% | [3] -9.1% | [4] -57.5% | [5] 5.75% | [6] 10.2%

CC(C)CCCC(C)C1CCC2(C)C3=C(CCC12C)C1(C)Cc2cnn(-c4ccccc4)c2C(C)(C)C1CC3 (stereo not drawn)
inactive: [1] -6.4% | [2] -6.05% | [3] -6.65% | [4] -12.8% | [5] -2.85% | [6] -17.4%

CNc1ccn(C2OC(CO)C(O)C2SC(C)(C)C)c(=O)n1 (stereo not drawn)
inactive: [1] 6.15% | [2] 0.25% | [3] 13.7% | [4] 9.1% | [5] 0.45% | [6] 28.6%

O=[N+]([O-])c1ccc(F)c(Cl)c1F
inactive: [1] 15.8% | [2] -6.65% | [3] -2.15% | [4] -20.9% | [5] -12.7% | [6] -3.45%

Cc1nnc(-n2nc(-c3ccc(Cl)cc3)cc2N)[nH]c1=O
inactive: [1] 54% | [2] 12.1% | [3] 22.4% | [4] 12.8% | [5] 23.4% | [6] 34%

O=c1[nH]nc(S(=O)(=O)c2ccccc2)c(=O)[nH]1
inactive: [1] 13.2% | [2] -6.45% | [3] -1.7% | [4] -10.6% | [5] 9.3% | [6] -3.2%

CC(=O)OCN(C)N=Nc1ccc([N+](=O)[O-])cc1
inactive: [1] 28% | [2] 10.5% | [3] 25.8% | [4] 6.15% | [5] 10.6% | [6] 22.6%

CN(C)c1nc2ccccc2[nH]1
inactive: [1] 2.6% | [2] -4.25% | [3] 11.9% | [4] -1.35% | [5] -4.85% | [6] -2%

CC1C=CC(C)S(=O)N1C(=O)Cc1ccccc1 (stereo not drawn)
inactive: [1] -2.6% | [2] -14.6% | [3] -9.35% | [4] -16.9% | [5] -25.5% | [6] -19.6%

CC(C)N(CC(c1ccccc1)C(C)(O)c1ccccc1)C(C)C (stereo not drawn)
inactive: [1] -10.1% | [2] 15.7% | [3] -7.55% | [4] 4.2% | [5] 26.7% | [6] -21.1%

N#C/C(C(=O)Nc1ccccc1)=C(/N)N1CCCC1
inactive: [1] 18.4% | [2] -15.7% | [3] 1.85% | [4] -5.65% | [5] -14.3% | [6] 25.6%

NC(=O)N/N=C/c1cccc([N+](=O)[O-])c1
inactive: [1] -7% | [2] 27.8% | [3] -5.9% | [4] -32.5% | [5] 25.6% | [6] 0%

O/N=C1\CC2CC1C1CC3(CC3)C21 (stereo not drawn)
inactive: [1] -6.85% | [2] -9.6% | [3] -0.15% | [4] -0.9% | [5] -22.2% | [6] 20.6%
